Measured values reported in publication PMC7862700, “An all-to-all approach to the identification of sequence-specific readers for epigenetic DNA modifications on cytosine”.

Columns and labels:
Assay in all cases: DAPPL (digital affinity profiling via proximity ligation, sequencing); 10 mM Tris-HCl pH 7.5, 50 mM NaCl, 1 mM DTT, 4% glycerol, room temperature, 30 min; GST-TFs on glutathione beads, 16-mer random dsDNA library, 0.1% formaldehyde crosslink after washing; high values mean tight binding
Conditions in all cases: protein: recombinant; tags: N-terminal GST; dsDNA, one strand shown
ERF = target: T1, ERF (Homo sapiens, UniProt P50548 1-548)
T1 sequence: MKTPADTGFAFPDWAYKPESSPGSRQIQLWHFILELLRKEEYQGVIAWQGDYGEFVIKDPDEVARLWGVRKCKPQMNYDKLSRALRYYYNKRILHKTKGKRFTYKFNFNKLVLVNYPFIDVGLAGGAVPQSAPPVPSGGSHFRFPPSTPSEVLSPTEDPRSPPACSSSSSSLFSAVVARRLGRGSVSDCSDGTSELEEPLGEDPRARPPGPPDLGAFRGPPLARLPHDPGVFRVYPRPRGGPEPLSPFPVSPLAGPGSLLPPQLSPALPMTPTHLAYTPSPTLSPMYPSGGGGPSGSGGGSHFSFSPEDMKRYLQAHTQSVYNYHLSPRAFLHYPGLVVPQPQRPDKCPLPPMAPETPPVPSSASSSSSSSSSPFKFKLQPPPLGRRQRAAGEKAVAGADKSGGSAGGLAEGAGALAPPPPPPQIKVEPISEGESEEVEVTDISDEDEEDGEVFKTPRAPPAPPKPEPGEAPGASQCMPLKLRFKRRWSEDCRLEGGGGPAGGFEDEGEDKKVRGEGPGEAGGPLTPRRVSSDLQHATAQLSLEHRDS
How it was run: (§1)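 Human transcription factors fused to GST were expressed in yeast, captured on glutathione beads, given DNA barcodes and pooled with a GST-only negative control. Pools were incubated with 200 nmole of a 16-mer random double-stranded DNA library in Tris/NaCl/DTT/glycerol buffer at room temperature for 30 min. They were then washed, crosslinked with 0.1% formaldehyde, proximity-ligated (BsaI/T4 ligase, 1 h, 37 °C), PCR-amplified and sequenced on an Illumina NextSeq500. Binding signal is each 6-mer's read frequency for a factor divided by its frequency for the GST control.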

ETV3L = target: T2, ETV3L (Homo sapiens, UniProt Q6ZN32 1-361)
T2 sequence: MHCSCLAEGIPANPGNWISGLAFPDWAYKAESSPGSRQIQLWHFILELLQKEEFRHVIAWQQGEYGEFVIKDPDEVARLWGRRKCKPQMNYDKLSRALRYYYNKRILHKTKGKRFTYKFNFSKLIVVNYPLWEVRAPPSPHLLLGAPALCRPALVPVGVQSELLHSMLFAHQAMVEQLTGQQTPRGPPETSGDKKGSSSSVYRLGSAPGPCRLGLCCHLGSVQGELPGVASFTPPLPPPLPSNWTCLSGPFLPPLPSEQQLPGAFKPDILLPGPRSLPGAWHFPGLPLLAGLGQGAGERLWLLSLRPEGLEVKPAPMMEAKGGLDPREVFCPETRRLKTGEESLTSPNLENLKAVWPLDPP
How it was run: as §1

ETS2 = target: T3, ETS2 (Homo sapiens, UniProt P15036 1-469)
T3 sequence: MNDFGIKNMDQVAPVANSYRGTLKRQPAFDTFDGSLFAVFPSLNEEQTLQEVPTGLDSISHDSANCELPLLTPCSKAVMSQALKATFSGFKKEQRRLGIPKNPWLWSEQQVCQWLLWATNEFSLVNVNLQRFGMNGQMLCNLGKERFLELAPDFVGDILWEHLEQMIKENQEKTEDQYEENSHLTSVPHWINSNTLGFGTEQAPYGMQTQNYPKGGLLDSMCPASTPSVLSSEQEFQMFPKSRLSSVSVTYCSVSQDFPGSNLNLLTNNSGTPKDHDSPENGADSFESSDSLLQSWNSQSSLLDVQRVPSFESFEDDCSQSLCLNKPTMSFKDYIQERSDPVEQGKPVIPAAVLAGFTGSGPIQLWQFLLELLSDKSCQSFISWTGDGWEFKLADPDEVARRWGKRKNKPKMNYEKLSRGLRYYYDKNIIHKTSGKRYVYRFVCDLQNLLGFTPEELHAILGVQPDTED
How it was run: as §1

SPDEF = target: T4, SPDEF (Homo sapiens, UniProt O95238 1-335)
T4 sequence: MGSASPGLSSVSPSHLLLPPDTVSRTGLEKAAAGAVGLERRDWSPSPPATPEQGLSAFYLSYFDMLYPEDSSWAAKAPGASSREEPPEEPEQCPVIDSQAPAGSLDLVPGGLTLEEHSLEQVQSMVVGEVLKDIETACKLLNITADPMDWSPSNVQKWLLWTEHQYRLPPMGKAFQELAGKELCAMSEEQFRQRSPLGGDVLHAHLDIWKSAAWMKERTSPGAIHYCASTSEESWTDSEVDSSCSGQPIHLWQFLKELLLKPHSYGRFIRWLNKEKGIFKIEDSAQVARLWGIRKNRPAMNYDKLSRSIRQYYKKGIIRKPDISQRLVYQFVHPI
How it was run: as §1

ETV7 = target: T5, ETV7 (Homo sapiens, UniProt Q9Y603 1-341)
T5 sequence: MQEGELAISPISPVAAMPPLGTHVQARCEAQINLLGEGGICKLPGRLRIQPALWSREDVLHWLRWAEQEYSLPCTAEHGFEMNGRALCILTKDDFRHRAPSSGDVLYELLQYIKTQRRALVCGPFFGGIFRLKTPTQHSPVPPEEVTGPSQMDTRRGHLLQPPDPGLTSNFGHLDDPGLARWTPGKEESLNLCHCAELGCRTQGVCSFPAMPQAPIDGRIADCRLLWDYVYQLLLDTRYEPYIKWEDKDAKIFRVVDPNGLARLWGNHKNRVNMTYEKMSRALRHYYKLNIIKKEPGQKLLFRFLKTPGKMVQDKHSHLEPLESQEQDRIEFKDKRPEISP
How it was run: as §1

ELF5 = target: T6, ELF5 (Homo sapiens, UniProt Q9UKW6-2 1-255)
T6 sequence: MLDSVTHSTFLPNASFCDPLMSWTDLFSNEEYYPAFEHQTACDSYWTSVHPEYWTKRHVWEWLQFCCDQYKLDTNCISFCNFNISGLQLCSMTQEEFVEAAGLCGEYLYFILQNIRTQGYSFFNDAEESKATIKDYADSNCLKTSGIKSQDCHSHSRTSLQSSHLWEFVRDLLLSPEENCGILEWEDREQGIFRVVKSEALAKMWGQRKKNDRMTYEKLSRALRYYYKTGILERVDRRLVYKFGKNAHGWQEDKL
How it was run: as §1

ETV3 = target: T7, ETV3 (Homo sapiens, UniProt P41162-2 1-143)
T7 sequence: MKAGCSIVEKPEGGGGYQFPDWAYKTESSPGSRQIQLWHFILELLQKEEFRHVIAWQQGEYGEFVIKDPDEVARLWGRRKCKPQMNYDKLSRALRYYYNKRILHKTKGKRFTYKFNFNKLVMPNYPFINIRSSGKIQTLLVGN
How it was run: as §1

ETV6 = ETV6 (Homo sapiens, UniProt P41212 1-452)
How it was run: as §1

ETV6, sequence (P41212 whole entry): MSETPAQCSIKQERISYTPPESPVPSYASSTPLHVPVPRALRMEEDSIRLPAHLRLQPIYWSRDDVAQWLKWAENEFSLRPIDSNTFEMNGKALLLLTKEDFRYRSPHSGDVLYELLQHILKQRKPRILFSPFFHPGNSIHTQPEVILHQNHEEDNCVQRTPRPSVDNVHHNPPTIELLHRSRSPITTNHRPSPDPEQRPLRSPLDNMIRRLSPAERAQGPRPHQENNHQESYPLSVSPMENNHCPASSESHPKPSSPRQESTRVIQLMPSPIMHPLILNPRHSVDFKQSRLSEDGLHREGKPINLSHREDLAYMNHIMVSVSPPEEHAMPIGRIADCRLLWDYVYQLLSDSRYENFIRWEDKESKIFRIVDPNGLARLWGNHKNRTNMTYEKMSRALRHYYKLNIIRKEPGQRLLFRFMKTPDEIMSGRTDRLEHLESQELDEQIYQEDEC

Row | Sequence | binding signal (ERF) | binding signal (ETV3L) | binding signal (ETS2) | binding signal (SPDEF) | binding signal (ETV7) | binding signal (ELF5) | binding signal (ETV3) | binding signal (ETV6)
1 | TCACTA | 1.24 fold enrichment (6-mer frequency, TF over GST control) | 1.18 fold enrichment (6-mer frequency, TF over GST control) | 1.25 fold enrichment (6-mer frequency, TF over GST control) | 1.07 fold enrichment (6-mer frequency, TF over GST control) | 1.23 fold enrichment (6-mer frequency, TF over GST control) | 1.15 fold enrichment (6-mer frequency, TF over GST control) | 1.05 fold enrichment (6-mer frequency, TF over GST control) | 1.06 fold enrichment (6-mer frequency, TF over GST control)
2 | CCGGTA | 1.4 fold enrichment (6-mer frequency, TF over GST control) | 1.46 fold enrichment (6-mer frequency, TF over GST control) | 1.54 fold enrichment (6-mer frequency, TF over GST control) | 1.96 fold enrichment (6-mer frequency, TF over GST control) | 1.35 fold enrichment (6-mer frequency, TF over GST control) | 1.83 fold enrichment (6-mer frequency, TF over GST control) | 1.68 fold enrichment (6-mer frequency, TF over GST control) | 1.65 fold enrichment (6-mer frequency, TF over GST control)
3 | GATGCC | 1.36 fold enrichment (6-mer frequency, TF over GST control) | 1.39 fold enrichment (6-mer frequency, TF over GST control) | 1.33 fold enrichment (6-mer frequency, TF over GST control) | 1.52 fold enrichment (6-mer frequency, TF over GST control) | 1.27 fold enrichment (6-mer frequency, TF over GST control) | 1.35 fold enrichment (6-mer frequency, TF over GST control) | 1.39 fold enrichment (6-mer frequency, TF over GST control) | 1.32 fold enrichment (6-mer frequency, TF over GST control)
4 | AACACG | 1.14 fold enrichment (6-mer frequency, TF over GST control) | 1.15 fold enrichment (6-mer frequency, TF over GST control) | 1.25 fold enrichment (6-mer frequency, TF over GST control) | 1.22 fold enrichment (6-mer frequency, TF over GST control) | 1.13 fold enrichment (6-mer frequency, TF over GST control) | 1.22 fold enrichment (6-mer frequency, TF over GST control) | 1.3 fold enrichment (6-mer frequency, TF over GST control) | 1.23 fold enrichment (6-mer frequency, TF over GST control)
5 | ATGCCC | 1.31 fold enrichment (6-mer frequency, TF over GST control) | 1.26 fold enrichment (6-mer frequency, TF over GST control) | 1.29 fold enrichment (6-mer frequency, TF over GST control) | 1.36 fold enrichment (6-mer frequency, TF over GST control) | 1.45 fold enrichment (6-mer frequency, TF over GST control) | 1.27 fold enrichment (6-mer frequency, TF over GST control) | 1.32 fold enrichment (6-mer frequency, TF over GST control) | 1.35 fold enrichment (6-mer frequency, TF over GST control)
